In the supplement of paper PMC11732987, “Enantioselective OTUD7B fragment discovery through chemoproteomics screening and high-throughput optimisation” (Communications Chemistry, 2025):

The compounds below were run against T1, VCPIP1 (UniProt Q96JH7) (assay: log2 ratio of Biotin-Ahx-Ub-VS probe labelling (fragment/DMSO); higher = less target engagement (more negative = stronger competition), active = hit call of the paper (q ≤ 0.05, log2 ratio ≤ -1)). Conditions: compound concentration: 200 uM; treatment time: 3 h.
T1 sequence (whole entry): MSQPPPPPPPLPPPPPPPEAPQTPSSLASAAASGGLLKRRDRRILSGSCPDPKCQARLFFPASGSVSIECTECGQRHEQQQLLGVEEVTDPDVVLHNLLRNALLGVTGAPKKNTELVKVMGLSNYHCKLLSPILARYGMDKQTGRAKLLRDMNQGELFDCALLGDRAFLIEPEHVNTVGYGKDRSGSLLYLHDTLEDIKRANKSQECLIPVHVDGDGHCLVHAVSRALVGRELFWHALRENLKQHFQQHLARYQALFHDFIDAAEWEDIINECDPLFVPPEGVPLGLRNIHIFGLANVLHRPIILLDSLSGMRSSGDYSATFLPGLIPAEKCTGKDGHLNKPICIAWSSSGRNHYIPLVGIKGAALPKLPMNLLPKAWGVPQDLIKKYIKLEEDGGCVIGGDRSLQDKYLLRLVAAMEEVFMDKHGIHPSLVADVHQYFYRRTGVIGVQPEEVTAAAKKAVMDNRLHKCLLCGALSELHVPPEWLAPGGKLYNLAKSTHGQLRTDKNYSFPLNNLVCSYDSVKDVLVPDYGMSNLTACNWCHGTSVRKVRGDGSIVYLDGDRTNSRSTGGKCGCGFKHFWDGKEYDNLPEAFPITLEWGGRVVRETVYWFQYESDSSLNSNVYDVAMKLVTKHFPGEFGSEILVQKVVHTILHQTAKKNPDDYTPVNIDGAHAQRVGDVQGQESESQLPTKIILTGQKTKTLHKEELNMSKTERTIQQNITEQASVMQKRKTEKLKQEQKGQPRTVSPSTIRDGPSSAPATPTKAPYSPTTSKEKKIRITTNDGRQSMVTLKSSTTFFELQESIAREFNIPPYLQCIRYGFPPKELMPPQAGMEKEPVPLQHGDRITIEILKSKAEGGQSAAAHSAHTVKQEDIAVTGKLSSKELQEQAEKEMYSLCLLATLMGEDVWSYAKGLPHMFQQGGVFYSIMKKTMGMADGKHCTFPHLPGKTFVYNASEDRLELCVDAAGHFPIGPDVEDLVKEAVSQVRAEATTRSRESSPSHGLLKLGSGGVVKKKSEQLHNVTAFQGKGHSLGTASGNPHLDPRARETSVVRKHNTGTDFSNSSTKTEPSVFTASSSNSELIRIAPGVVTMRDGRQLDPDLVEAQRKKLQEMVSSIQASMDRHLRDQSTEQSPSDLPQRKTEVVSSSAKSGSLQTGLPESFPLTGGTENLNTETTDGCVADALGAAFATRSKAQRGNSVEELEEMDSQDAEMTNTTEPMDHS
Experimental: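 Competitive ABPP in HEK293T cell lysate. Lysates were treated with each chloroacetamide fragment at 200 µM for 3 h, then with Biotin-Ahx-Ub-VS (0.5 µM, 1 h), NeutrAvidin-enriched and analysed by diaPASEF LC-MS/MS. Protein LFQ was median-normalised; average log2 ratio is fragment/DMSO from an unpaired t-test (n=3 treated, n=44 DMSO). Hits: q ≤ 0.05, log2 ratio ≤ -1, unique peptides ≥ 2.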

log2 ratio of Biotin-Ahx-Ub-VS probe labelling, inactive:
CN(Cc1nc2ccccc2[nH]1)C(=O)CCl.Cl -0.467
COCC1C=CCCN1C(=O)CCl (stereo not given) -0.426
CC(O)CC1CCN(C(=O)CCl)CC1 (stereo not given) -0.106
CN(C)C(=O)c1ccc(NC(=O)CCl)cc1 -0.601
Cl.Cn1c(CNC(=O)CCl)nc2cccnc21 -0.977
O=C(CCl)NC(Cn1ccccc1=O)c1ccccc1 (stereo not given) -0.334
Cc1ccc(CN(CCO)C(=O)CCl)cc1 -0.862
O=C(CCl)N1CCc2sccc2C1 -0.819
CC(=O)C1CCCCN1C(=O)CCl (stereo not given) -0.0774
Cc1cccc(NC(=O)CCl)c1C -0.666
Cc1nc(CNC(=O)CCl)c2ccccn12.Cl -0.406
O=C(CCl)Nc1nnc(CC(F)(F)F)o1 -0.723
CCN(Cc1ccc(C#N)cc1F)C(=O)CCl -0.594
Cc1cccc(C)c1NC(=O)CCl -0.74
CNC(=O)C1(NC(=O)CCl)CCCCC1 -0.262
Cc1cc(Cl)ccc1NC(=O)CCl -0.193
O=C(CCl)N1CCN2C(=O)CCC2C1 (stereo not given) -0.0347
O=C(CCl)NC1CCCCNC1=O (stereo not given) -0.603
Cc1c(NC(=O)CCl)c(=O)n(-c2ccccc2)n1C -0.255
O=C(CCl)NCCC1COCCO1 (stereo not given) -0.791
Cl.O=C(CCl)N1CCn2ncc(O)c2C1 -0.764
O=C(CCl)N[C@H]1CCS(=O)(=O)c2ccccc21 -0.862

log2 ratio of Biotin-Ahx-Ub-VS probe labelling, active:
Cl.O=C(CCl)NCCc1ncc(F)cc1F -1.69
CC(NC(=O)CCl)c1noc(Cc2ccccc2)n1 (stereo not given) -1.42
N#Cc1ccc(Cl)cc1NC(=O)CCl -1.7
Cc1nc(-c2cccc(NC(=O)CCl)c2)cs1 -1.87
N#Cc1ccc(CNC(=O)CCl)cc1 -1.31
Cl.O=C(CCl)N1CCC(n2nc3ccccc3n2)CC1 -2.56
COc1ccc(CN(C)C(=O)CCl)cc1 -1.54
CC(NC(=O)CCl)c1ccc2[nH]ncc2c1 (stereo not given) -2.26
O=C(CCl)NC1CCS(=O)(=O)c2ccccc21 (stereo not given) -1.22
Cc1ccc(N2CCC(NC(=O)CCl)C2=O)cc1 (stereo not given) -2.9
Cc1cccn2cc(CCNC(=O)CCl)nc12.Cl -1.07
CC(=O)Nc1ccc(NC(=O)CCl)cc1 -1.31
CN1C(=O)c2ccc(NC(=O)CCl)cc2C1=O -2.49
Cl.Cn1cnc2cc(CNC(=O)CCl)ccc21 -1.11
CN1c2ccccc2C(NC(=O)CCl)CS1(=O)=O (stereo not given) -2.14
Cc1ccc(-c2nnc(C)[nH]2)c(NC(=O)CCl)c1 -2.55
Cc1noc(C)c1CNC(=O)CCl -1.8
O=C(CCl)NCc1ccc(N2CCOCC2)nc1 -2
